# PubChem BioAssay (EPA / NIEHS)
# “And” between values parts separate entries of the source, which are not always exact repeats. Identical values can stand only once. Records with an inconclusive call do not appear. Where a structure was tested more than once in an assay, its records may differ in their call. The source made the active and inactive calls. The calls were made as follows, unless noted: active = hit-call score of the fitted dose curve at least 0.9, where 1 is the maximum; inconclusive = response in the unintended direction; inactive = score below 0.9.
# Target: Estrogen receptor (Homo sapiens) (UniProt P03372)
# Test: OT_ERa_GFPERaERE_0480: Odyssey Thera (OT) 8-hour HeLa Transcription Induction Assay for Estrogen Receptor (AID 2283381; active = hit-call score of the fitted dose curve at least 0.9, where 1 is the maximum; inactive = score below 0.9)
# How it was run: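 Cells (HeLa) receive compound; after 8 h, reporter fluorescence is imaged and quantified by high-content analysis. Gain-of-signal relative to DMSO gives the endpoint.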
# Sequence of Estrogen receptor (Homo sapiens) (P03372 whole entry, looked up): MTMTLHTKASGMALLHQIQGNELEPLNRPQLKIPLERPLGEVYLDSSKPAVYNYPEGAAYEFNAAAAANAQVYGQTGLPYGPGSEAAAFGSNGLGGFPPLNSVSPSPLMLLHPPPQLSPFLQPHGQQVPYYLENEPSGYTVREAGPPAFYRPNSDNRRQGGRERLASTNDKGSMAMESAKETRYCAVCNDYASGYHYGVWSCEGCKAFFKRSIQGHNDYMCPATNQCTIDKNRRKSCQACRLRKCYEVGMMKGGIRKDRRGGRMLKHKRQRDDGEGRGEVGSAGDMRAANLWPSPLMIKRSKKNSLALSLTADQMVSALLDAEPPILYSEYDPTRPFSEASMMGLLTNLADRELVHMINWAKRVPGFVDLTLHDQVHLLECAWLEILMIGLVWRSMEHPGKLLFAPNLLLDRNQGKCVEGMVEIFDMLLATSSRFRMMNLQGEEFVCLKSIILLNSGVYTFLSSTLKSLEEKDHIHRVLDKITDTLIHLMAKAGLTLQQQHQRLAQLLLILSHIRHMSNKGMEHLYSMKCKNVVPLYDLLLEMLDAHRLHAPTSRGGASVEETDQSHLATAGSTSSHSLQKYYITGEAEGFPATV
row,Structure (SMILES),outcome
1,CCN(Cc1cccnc1)C(=O)c1cccc(Cl)c1[C@]1(C)C(=O)N(Cc2ccc(OC)cc2OC)c2ccc(Cl)cc21,inactive
2,CC1=CC(=O)/C(=C(/C)O)C(=O)O1,inactive
3,CCCCCCCCCCCCO,inactive
4,CC[C@@H]1C[C@H](N(Cc2cc(C(F)(F)F)cc(C(F)(F)F)c2)C(C)=O)c2cc(C(F)(F)F)ccc2N1C(=O)OC(C)C,inactive
5,NC(=O)c1nc(-c2cccc(-c3cc(F)ccc3OCC(F)(F)C(F)(F)F)c2)n[nH]1,inactive
6,O=c1ccc2ccccc2o1,inactive
7,Cc1cc2c(cc1C(F)(F)F)N(C(=O)Nc1ccc(Oc3cccnc3C)nc1)CC2,inactive
8,Cc1ccc2oc(CN(Cc3ccccc3)C(=O)Nc3c(F)cc(F)cc3F)c(-c3ccc(Cl)cc3)c2c1,inactive
9,OCCO,inactive
10,CCN(Cc1cccc(S(=O)(=O)O)c1)c1ccc(C(=C2C=CC(=[N+](CC)Cc3cccc(S(=O)(=O)O)c3)C=C2)c2ccccc2S(=O)(=O)[O-])cc1,inactive
11,OC12N=C(c3ccccc3)SC1Cc1cc(Cl)ccc12 (stereo not drawn),inactive
12,Cc1oc2c(NC(=O)c3c(Cl)cccc3Cl)cccc2c1C(C)(C)O,inactive
13,CCCC(=O)OCCC(C)C,inactive
14,Cc1c2ccccc2c(C)c2c1ccc1ccccc12,inactive
15,CCCCCCCCOc1ccc(C(=O)c2ccccc2)c(O)c1,inactive
16,CC(C)(O)c1ccc(CNC(=O)c2cccnc2Oc2ccc3nonc3c2)cc1,inactive
17,O=C(O)Cn1c(=O)n(Cc2ccc(Br)cc2F)c(=O)c2ccc(Cl)cc21,inactive
18,CC[C@H](NC(=O)c1cc(F)ccc1NS(=O)(=O)c1cccc2cccnc12)c1ccccc1,inactive
19,CCO[Si](CCCNC(N)=O)(OCC)OCC,inactive
20,O=C(O)c1ccccc1-n1cc(C(=O)O)c(=O)c2cc(Nc3c(F)cc(F)cc3Cl)c(Cl)cc21,inactive
21,Cc1cccc2ccccc12,inactive
22,c1ccc2ccccc2c1,inactive
23,O=CCCCC=O,inactive
24,CC(C)(C)c1csc(-c2cc3cc(OCc4ccccc4CC(=O)O)ccc3o2)n1,inactive
25,Cc1ccc(C(C)C)cc1,inactive
26,O=C(O)c1ccccc1C(=O)OCc1ccccc1,inactive

# Target: Estrogen receptor (Homo sapiens) (UniProt P03372)
# Test: OT_ERa_GFPERaERE_0120: Odyssey Thera (OT) 2-hour HeLa Transcription Induction Assay for Estrogen Receptor (AID 2283382)
# How it was run: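 Measures ESR1 pathway reporter gain-of-signal in HeLa cells after a 2-hour treatment, detected as fluorescent protein induction by microscopy, DMSO as baseline.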
row,Structure (SMILES),outcome
1,CCN(Cc1cccnc1)C(=O)c1cccc(Cl)c1[C@]1(C)C(=O)N(Cc2ccc(OC)cc2OC)c2ccc(Cl)cc21,inactive
2,CC1=CC(=O)/C(=C(/C)O)C(=O)O1,inactive
3,CCCCCCCCCCCCO,inactive
4,CC[C@@H]1C[C@H](N(Cc2cc(C(F)(F)F)cc(C(F)(F)F)c2)C(C)=O)c2cc(C(F)(F)F)ccc2N1C(=O)OC(C)C,inactive
5,NC(=O)c1nc(-c2cccc(-c3cc(F)ccc3OCC(F)(F)C(F)(F)F)c2)n[nH]1,inactive
6,O=c1ccc2ccccc2o1,inactive
7,Cc1cc2c(cc1C(F)(F)F)N(C(=O)Nc1ccc(Oc3cccnc3C)nc1)CC2,inactive
8,Cc1ccc2oc(CN(Cc3ccccc3)C(=O)Nc3c(F)cc(F)cc3F)c(-c3ccc(Cl)cc3)c2c1,inactive
9,OCCO,inactive
10,CCN(Cc1cccc(S(=O)(=O)O)c1)c1ccc(C(=C2C=CC(=[N+](CC)Cc3cccc(S(=O)(=O)O)c3)C=C2)c2ccccc2S(=O)(=O)[O-])cc1,inactive
11,OC12N=C(c3ccccc3)SC1Cc1cc(Cl)ccc12 (stereo not drawn),inactive
12,Cc1oc2c(NC(=O)c3c(Cl)cccc3Cl)cccc2c1C(C)(C)O,inactive
13,Cc1c2ccccc2c(C)c2c1ccc1ccccc12,inactive
14,CCCCCCCCOc1ccc(C(=O)c2ccccc2)c(O)c1,inactive
15,CC(C)(O)c1ccc(CNC(=O)c2cccnc2Oc2ccc3nonc3c2)cc1,inactive
16,O=C(O)Cn1c(=O)n(Cc2ccc(Br)cc2F)c(=O)c2ccc(Cl)cc21,inactive
17,CC[C@H](NC(=O)c1cc(F)ccc1NS(=O)(=O)c1cccc2cccnc12)c1ccccc1,inactive
18,CCO[Si](CCCNC(N)=O)(OCC)OCC,inactive
19,O=C(O)c1ccccc1-n1cc(C(=O)O)c(=O)c2cc(Nc3c(F)cc(F)cc3Cl)c(Cl)cc21,inactive
20,Cc1cccc2ccccc12,inactive
21,c1ccc2ccccc2c1,inactive
22,O=CCCCC=O,inactive
23,CC(C)(C)c1csc(-c2cc3cc(OCc4ccccc4CC(=O)O)ccc3o2)n1,inactive
24,Cc1ccc(C(C)C)cc1,inactive
25,O=C(O)c1ccccc1C(=O)OCc1ccccc1,inactive

# Target: Bile acid receptor (Homo sapiens) (UniProt Q96RI1)
# Test: OT_FXR_FXRSRC1_0480: Odyssey Thera (OT) 8-hour HEK293T Protein-Complementation Assay for Farnesoid X receptor/SRC-1 Co-activator (AID 2283383)
# How it was run: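 Co-activator recruitment to FXR was measured in living HEK293T cells, where interaction of the two fused partners restored an active fluorescent reporter. Signal gain after 8 h treatment was referenced to DMSO.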
# Sequence of Bile acid receptor (Homo sapiens) (Q96RI1 whole entry, looked up): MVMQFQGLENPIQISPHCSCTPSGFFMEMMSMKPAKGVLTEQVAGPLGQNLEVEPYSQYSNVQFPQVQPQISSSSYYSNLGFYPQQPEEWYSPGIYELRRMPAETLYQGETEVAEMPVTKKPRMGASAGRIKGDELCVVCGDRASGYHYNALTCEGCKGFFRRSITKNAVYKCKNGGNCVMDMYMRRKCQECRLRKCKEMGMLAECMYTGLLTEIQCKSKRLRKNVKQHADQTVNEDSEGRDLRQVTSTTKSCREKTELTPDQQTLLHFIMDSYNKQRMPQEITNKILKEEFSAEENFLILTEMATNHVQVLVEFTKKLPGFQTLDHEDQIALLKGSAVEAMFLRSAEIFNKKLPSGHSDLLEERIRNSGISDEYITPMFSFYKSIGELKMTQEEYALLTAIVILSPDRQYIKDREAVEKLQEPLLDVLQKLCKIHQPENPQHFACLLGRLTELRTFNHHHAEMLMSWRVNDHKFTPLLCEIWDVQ
Structure (SMILES),AC50,outcome
CCN(Cc1cccnc1)C(=O)c1cccc(Cl)c1[C@]1(C)C(=O)N(Cc2ccc(OC)cc2OC)c2ccc(Cl)cc21,0.278 µM (active),–
CC1=CC(=O)/C(=C(/C)O)C(=O)O1,–,inactive
CCCCCCCCCCCCO,–,inactive
O=c1ccc2ccccc2o1,–,inactive
Cc1cc2c(cc1C(F)(F)F)N(C(=O)Nc1ccc(Oc3cccnc3C)nc1)CC2,19.1 µM (active),–
Cc1ccc2oc(CN(Cc3ccccc3)C(=O)Nc3c(F)cc(F)cc3F)c(-c3ccc(Cl)cc3)c2c1,–,inactive
CCN(Cc1cccc(S(=O)(=O)O)c1)c1ccc(C(=C2C=CC(=[N+](CC)Cc3cccc(S(=O)(=O)O)c3)C=C2)c2ccccc2S(=O)(=O)[O-])cc1,–,inactive
OC12N=C(c3ccccc3)SC1Cc1cc(Cl)ccc12 (stereo not drawn),71.7 µM (active),–
CCCCOC(=O)CC(CC(=O)OCCCC)(OC(C)=O)C(=O)OCCCC,9.51 µM (active),–
CC1(C)NC(=O)N(c2ccc([N+](=O)[O-])c(C(F)(F)F)c2)C1=O,–,inactive
Cc1ncc(CO)c(CO)c1O,–,inactive
Cc1oc2c(NC(=O)c3c(Cl)cccc3Cl)cccc2c1C(C)(C)O,–,inactive
CCCC(=O)OCCC(C)C,–,inactive
Cc1c2ccccc2c(C)c2c1ccc1ccccc12,14.3 µM (active),–
CCCCCCCCOc1ccc(C(=O)c2ccccc2)c(O)c1,–,inactive
O=c1c(-c2ccc(O)cc2)coc2cc(O)cc(O)c12,12.5 µM (active) and 11.5 µM (active) and 13.4 µM (active),inactive
O=C(O)Cn1c(=O)n(Cc2ccc(Br)cc2F)c(=O)c2ccc(Cl)cc21,–,inactive
CC[C@H](NC(=O)c1cc(F)ccc1NS(=O)(=O)c1cccc2cccnc12)c1ccccc1,31.9 µM (active),–
O=C(O)Cc1cc(I)c(Oc2ccc(O)c(I)c2)c(I)c1,–,inactive
O=C(O)c1ccccc1-n1cc(C(=O)O)c(=O)c2cc(Nc3c(F)cc(F)cc3Cl)c(Cl)cc21,–,inactive
Cc1cccc2ccccc12,–,inactive
O=C1CCC(C2CCCCC2)CC1,33.1 µM (active) and 50 µM (active),inactive
O=CCCCC=O,40.2 µM (active),–
CC(C)(C)c1csc(-c2cc3cc(OCc4ccccc4CC(=O)O)ccc3o2)n1,–,inactive
Cc1ccc(C(C)C)cc1,–,inactive
